Source: PubChem BioAssay (NCATS)
Records with an inconclusive call do not appear. A call without a number means that no potency is given here. Activity calls are given as the source filed them. Calls come from the whole dose curve; as a rule, active = well fitted curve in the direction sought with a large enough effect; inconclusive = small, poorly fitted or top-dose-only effect, or another doubt; inactive = no such curve, though single readings can be large; an effect the other way counts as inactive or inconclusive.

Experiment: qHTS of Nrf2 Activators: LOPAC Validation (AID 624149); note: potency is the fitted concentration of half-maximal effect
Details: Nrf2/ARE reporter cell assay; series mostly up to 46.1 µM
Procedure, shortened: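 AREc32_Fluc cells, 1000/well in OPTI-MEM with 5% FBS, grown overnight, then exposed to compounds for 24 hr at 37 deg C, 5% CO2. ARE-driven firefly luciferase read by Steady-Glo luminescence after 30 min at RT.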

Row | SMILES | Potency
1 | COc1cc(NS(C)(=O)=O)ccc1Nc1c2ccccc2nc2ccccc12 | inactive
2 | CC(C)COC(=O)OCN1C(=O)CN(CCN2CC(=O)N(COC(=O)OCC(C)C)C(=O)C2)CC1=O | inactive
3 | N[C@H](CO)C(=O)O | inactive
4 | COc1cc2c(cc1O)CC[C@@H]1[C@@H]2CC[C@]2(C)[C@@H](O)CC[C@@H]12 | inactive
5 | CN1C2CCC1CC(OC(=O)c1c[nH]c3ccccc13)C2 (stereo not drawn) | inactive
6 | CCC(NC(C)C)C(O)c1ccc(O)c(O)c1 (stereo not drawn) | inactive
7 | N[C@@H](Cc1cnc[nH]1)C(=O)O | inactive
8 | C[C@]12CC[C@@H]3c4ccc(O)cc4CC[C@H]3[C@@H]1CC[C@@H]2O | inactive
9 | C[N+]1(CCCCC[N+]2(C)CCCC2)CCCC1 | inactive
10 | O=C(O)c1cc2cc(Cc3cccnc3)ccc2o1 | inactive
11 | Oc1ccc(O)cc1 | 18.4 µM (active)
12 | CCCn1c(=O)[nH]c(=O)c2[nH]cnc21 | inactive
13 | CCCC1O[C@@H]2C[C@H]3[C@@H]4CCC5=CC(=O)C=C[C@]5(C)[C@H]4[C@@H](O)C[C@]3(C)[C@]2(C(=O)CO)O1 (stereo partly drawn) | inactive
14 | O=C1CCC(c2ccc(-n3ccnc3)cc2)=NN1 | inactive
15 | CC(C)C[C@H]1C(=O)N2CCC[C@H]2[C@]2(O)O[C@](NC(=O)[C@@H]3C=C4c5cccc6[nH]c(Br)c(c56)C[C@H]4N(C)C3)(C(C)C)C(=O)N12 | inactive
16 | C1CCc2nnnn2CC1 | inactive
17 | CC[C@H](C)C(=O)O[C@H]1CCC=C2C=C[C@H](C)[C@H](CC[C@@H]3C[C@@H](O)CC(=O)O3)[C@H]21 | inactive
18 | CNCCC(Oc1ccccc1C)c1ccccc1 (stereo not drawn) | inactive
19 | CC(=O)O[C@H]1C[C@@H]2CC[C@@H]3[C@H](CC[C@@]4(C)[C@H]3C[C@H]([N+]3(C)CCCCC3)[C@@H]4OC(C)=O)[C@@]2(C)C[C@@H]1[N+]1(C)CCCCC1 | inactive
20 | COC(=O)[C@H]1[C@H]2C[C@H]3c4[nH]c5ccccc5c4CCN3C[C@H]2CC[C@@H]1O | inactive
21 | C[C@@H]1C(=O)NC2=Nc3cccc(Cl)c3CN21 | inactive
22 | Nc1cc(Cl)c(NC2=NCCN2)c(Cl)c1 | inactive
23 | CC(CCc1ccccc1)NCC(O)c1ccc(O)c(C(N)=O)c1 (stereo not drawn) | inactive
24 | CNCCC=C1c2ccccc2CCc2ccccc21 | inactive
25 | CC1(C)CCC(NC(=O)[C@@H](N)CCC(=O)O)CC1 | inactive

Experiment: HTS Assay for Allosteric Antagonists of the Human D2 Dopamine Receptor: Hit Validation in HTRF (AID 624455);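 note: stable D1 dopamine receptor cell line scored for blocking the D1 response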
Details: Cells stably expressing D1 dopamine receptor, inhibition mode; series mostly up to 46.1 µM
Procedure, shortened: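 Hit validation in cells stably expressing the D1 dopamine receptor, run in HTRF format. Compounds were tested for their ability to inhibit the D1-mediated response.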

Row | SMILES | outcome
26 | COc1cc(NS(C)(=O)=O)ccc1Nc1c2ccccc2nc2ccccc12 | inactive
27 | CC(C)COC(=O)OCN1C(=O)CN(CCN2CC(=O)N(COC(=O)OCC(C)C)C(=O)C2)CC1=O | inactive
28 | N[C@H](CO)C(=O)O | inactive
29 | COc1cc2c(cc1O)CC[C@@H]1[C@@H]2CC[C@]2(C)[C@@H](O)CC[C@@H]12 | inactive
30 | CN1C2CCC1CC(OC(=O)c1c[nH]c3ccccc13)C2 (stereo not drawn) | inactive
31 | CCC(NC(C)C)C(O)c1ccc(O)c(O)c1 (stereo not drawn) | inactive
32 | N[C@@H](Cc1cnc[nH]1)C(=O)O | inactive
33 | C[C@]12CC[C@@H]3c4ccc(O)cc4CC[C@H]3[C@@H]1CC[C@@H]2O | inactive
34 | C[N+]1(CCCCC[N+]2(C)CCCC2)CCCC1 | inactive
35 | O=C(O)c1cc2cc(Cc3cccnc3)ccc2o1 | inactive
36 | Oc1ccc(O)cc1 | inactive
37 | CCCn1c(=O)[nH]c(=O)c2[nH]cnc21 | inactive
38 | CCCC1O[C@@H]2C[C@H]3[C@@H]4CCC5=CC(=O)C=C[C@]5(C)[C@H]4[C@@H](O)C[C@]3(C)[C@]2(C(=O)CO)O1 (stereo partly drawn) | inactive
39 | O=C1CCC(c2ccc(-n3ccnc3)cc2)=NN1 | inactive
40 | CC[C@H](C)C(=O)O[C@H]1CCC=C2C=C[C@H](C)[C@H](CC[C@@H]3C[C@@H](O)CC(=O)O3)[C@H]21 | inactive
41 | CC(=O)O[C@H]1C[C@@H]2CC[C@@H]3[C@H](CC[C@@]4(C)[C@H]3C[C@H]([N+]3(C)CCCCC3)[C@@H]4OC(C)=O)[C@@]2(C)C[C@@H]1[N+]1(C)CCCCC1 | inactive
42 | COC(=O)[C@H]1[C@H]2C[C@H]3c4[nH]c5ccccc5c4CCN3C[C@H]2CC[C@@H]1O | inactive
43 | C[C@@H]1C(=O)NC2=Nc3cccc(Cl)c3CN21 | inactive
44 | Nc1cc(Cl)c(NC2=NCCN2)c(Cl)c1 | inactive
45 | CC(CCc1ccccc1)NCC(O)c1ccc(O)c(C(N)=O)c1 (stereo not drawn) | inactive
46 | CNCCC=C1c2ccccc2CCc2ccccc21 | inactive
47 | CC1(C)CCC(NC(=O)[C@@H](N)CCC(=O)O)CC1 | inactive

Experiment: Cytotoxicity counterscreen for NFkB agonists and antagonists (AID 624476);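 note: cells exposed to compound for 48 hours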; note: potency is the fitted concentration of half-maximal effect
Details: NFkB reporter cell line viability counterscreen; series mostly up to 92.2 µM

Row | SMILES | Potency
48 | COc1cc2c(cc1O)CC[C@@H]1[C@@H]2CC[C@]2(C)[C@@H](O)CC[C@@H]12 | inactive
49 | COc1cccc2c1C(=O)c1c(O)c3c(c(O)c1C2=O)C[C@@](O)(C(=O)CO)C[C@@H]3O[C@H]1C[C@H](N)[C@H](O)[C@H](C)O1 | 0.0332 µM (active)
50 | Nc1ccn([C@@H]2O[C@H](CO)[C@@H](O)C2(F)F)c(=O)n1 | inactive

Experiment: qHTS Assay for Identification of Small Molecule Agonists for NFkB Signaling Pathway. (AID 624478)
Details: NFkB pathway reporter cell assay, agonist mode, cells co-stimulated with 10 pM TNF alpha; series mostly up to 46.1 µM
Procedure, shortened: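 NFkB-bla ME-180 cells carry a beta-lactamase reporter. They received compound plus TNF alpha at 10 pM final (its EC50) for 5 h at 37 C. Reporter activity was read as 460/530 nm emission ratio after 2 h LiveBLAzer substrate loading.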

Row | SMILES | outcome
51 | COc1cc2c(cc1O)CC[C@@H]1[C@@H]2CC[C@]2(C)[C@@H](O)CC[C@@H]12 | inactive
52 | COc1cccc2c1C(=O)c1c(O)c3c(c(O)c1C2=O)C[C@@](O)(C(=O)CO)C[C@@H]3O[C@H]1C[C@H](N)[C@H](O)[C@H](C)O1 | inactive
53 | Nc1ccn([C@@H]2O[C@H](CO)[C@@H](O)C2(F)F)c(=O)n1 | inactive
